Screening results from PubChem BioAssay.
A selection: hits, their analogues and other compounds. The true share with any hit is near 4%.
HIF-2a inh = blocks HIF-2a reporter activity | AID 624352 | 786-0 RCC cells HIF-2a reporter, luciferase luminescence, overnight | 0.72% of 360,000 active | inhibition, % at 18.8 µM;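 active = inhibition of the luminescence signal of 40% or more relative to plate controls, in a single-dose primary screen at 18.75 µM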
CF NFkB inh = cystic fibrosis NF-kB activation inhibition. KKLEB NF-kB-GFP reporter, PAF-induced, GFP fluorescence overnight. inhibition, % at 5 µM. 0.86% of 360,000 active;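 active = at least 50% inhibition at 5 µM, scaled per plate between neutral and stimulator controls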;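 also: PAF is a Pseudomonas aeruginosa culture filtrate used as stimulus; plate controls were PAF-stimulated DMSO wells for no effect and unstimulated DMSO wells for full effect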
Peg3 promoter = reduces Peg3 promoter-driven luciferase expression in HeLa; 1.7% of 360,000 active; inhibition, % at 20 µM; HeLa PEG-Prom luciferase reporter, luminescence, overnight;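 active = inhibition of at least 50% at 20 µM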
TWEAK Fn14 block = TWEAK-Fn14 signaling inhibition; AID 1159606; 2% of 360,000 active; inhibition, % at 10 µM; TWEAK-stimulated Fn14 reporter cells, luciferase luminescence, 8 h; in the data active = inhibition above about 50%
TROY signal inh = inhibitors of TROY-dependent NF-kB signaling; inhibition, % at 10 µM; Q293 LMP1-TROYcd NF-kB luciferase reporter, 4 h; 0.98% of 360,000 active;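 active = compounds whose plate-normalised and pattern-corrected inhibition of the luciferase reporter signal at the single screening dose is 50% or more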
KKLEB cytotox = reduces viability of KKLEB cystic fibrosis airway cells. KKLEB CF airway cells viability, ATPlite luminescence, overnight; hits give low values; cells stimulated with P. aeruginosa culture filtrate. activity change (cytotoxicity), % at 5 µM. 0.36% of 360,000 active;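 active = corrected activity change at or below -50% at 5 µM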
Numbers without * were called inactive.

`O=C(O)CCC(=O)Nc1ccc(N=Nc2ccccc2)cc1` gave HIF-2a inh 5, CF NFkB inh 8, Peg3 promoter -14, TWEAK Fn14 block -18, TROY signal inh -18 and KKLEB cytotox 0.
For CCNc1nc(NCC)nc(OCCOC(=O)COc2ccc(Cl)cc2Cl)n1 the results were HIF-2a inh 6, CF NFkB inh 3, Peg3 promoter 2, TWEAK Fn14 block 86* and KKLEB cytotox -6.
For CC(=O)Nc1ccc(/C=C/C(=O)c2ccc3c(c2)OCCO3)cc1 the results were HIF-2a inh -26, CF NFkB inh -6, Peg3 promoter -165, TWEAK Fn14 block 30, TROY signal inh -7 and KKLEB cytotox -13.
C=CCOc1cccc(/C=C2\C(=O)N(Cc3ccc(C)cc3)C(C)=C2C(=O)OC)c1 was read as HIF-2a inh 63*, CF NFkB inh -5, Peg3 promoter 42, TWEAK Fn14 block 11, TROY signal inh 18 and KKLEB cytotox 3.
For COc1ccc2nc(/C(C#N)=C\c3ccc(Oc4ccc([N+](=O)[O-])cn4)cc3)[nH]c2c1 the results were HIF-2a inh -7, CF NFkB inh 4, Peg3 promoter 81*, TWEAK Fn14 block -12, TROY signal inh 19 and KKLEB cytotox -26.
`Cc1occc1C(=O)NC(C)CCc1ccccc1` (stereo unspecified) gave HIF-2a inh 1, CF NFkB inh -3, Peg3 promoter 4, TWEAK Fn14 block 52* and KKLEB cytotox 6.
Screening COc1ccccc1C(=O)/C=C/c1ccc(N2CCCCC2)c([N+](=O)[O-])c1 returned HIF-2a inh 44*, CF NFkB inh -2, Peg3 promoter 105*, TWEAK Fn14 block 55*, TROY signal inh -34 and KKLEB cytotox -34.
COc1ccc(-c2noc(-c3ccc4c(c3)OCO4)n2)cc1 was read as HIF-2a inh -229, CF NFkB inh -17, Peg3 promoter -236, TWEAK Fn14 block 29, TROY signal inh -26 and KKLEB cytotox -6.
Screening COc1ccc(C2CC(c3c(O)cc(C)oc3=O)=NCCS2)c(OC)c1 (stereo unspecified) returned HIF-2a inh -215, CF NFkB inh 33, Peg3 promoter -198, TWEAK Fn14 block -102, TROY signal inh -40 and KKLEB cytotox -13.
For C=CCn1c(O)c(C2=c3ccccc3=NC2=O)sc1=Nc1ccc(O)cc1 the results were HIF-2a inh 18, CF NFkB inh 11, Peg3 promoter 63*, TWEAK Fn14 block 29, TROY signal inh -5 and KKLEB cytotox 2.
Screening CCCCC(=O)Nc1ccc(C(N)=O)cc1 returned HIF-2a inh -17, CF NFkB inh 8, Peg3 promoter -23, TWEAK Fn14 block 9, TROY signal inh -1 and KKLEB cytotox 0.
`COc1cc(CNCCNC(=O)c2nonc2N)ccc1OCc1ccc(Cl)cc1` gave HIF-2a inh -45, CF NFkB inh 11, Peg3 promoter 88*, TWEAK Fn14 block -61, TROY signal inh -18 and KKLEB cytotox -5.
`CC1C(=O)N(Cc2cn(CCC3OCCCO3)nn2)CCS(=O)(=O)N1Cc1ccc(-c2ccc(Cl)c(Cl)c2)cc1` (stereo unspecified) gave HIF-2a inh -33, CF NFkB inh 22, Peg3 promoter 35, TWEAK Fn14 block 71*, TROY signal inh 45 and KKLEB cytotox -14.
Screening c1cc(-c2ccncc2)ccn1 returned HIF-2a inh 12, CF NFkB inh 11, Peg3 promoter 2, TWEAK Fn14 block 10, TROY signal inh -3 and KKLEB cytotox 2.
CCOc1ccc(OCC)c(NC(=O)CN(C)S(=O)(=O)c2cnc[nH]2)c1 was read as HIF-2a inh 13, CF NFkB inh -15, Peg3 promoter 5, TWEAK Fn14 block 0, TROY signal inh 2 and KKLEB cytotox 1.
`COc1ccc2cc(C(=O)N3CCN(Cc4ccc5c(c4)OCO5)CC3)[nH]c2c1` gave HIF-2a inh -37, CF NFkB inh 8, Peg3 promoter -23, TWEAK Fn14 block 6, TROY signal inh 16 and KKLEB cytotox -5.
Screening Cc1ccccc1Nc1ccc(S(=O)(=O)N2CCOCC2)cc1[N+](=O)[O-] returned HIF-2a inh 13, CF NFkB inh -5, Peg3 promoter 59*, TWEAK Fn14 block 5, TROY signal inh 12 and KKLEB cytotox 4.
Screening COc1ccc(O)c(-c2c(-c3ccc(Cl)cc3)n[nH]c2C)c1 returned HIF-2a inh 20, CF NFkB inh 10, Peg3 promoter 8, TWEAK Fn14 block 20, TROY signal inh 7 and KKLEB cytotox -4.
Screening COc1ccc(NC(=O)N(C)C[C@H]2Oc3ccc(NS(=O)(=O)c4ccc(OC)cc4)cc3C(=O)N([C@H](C)CO)C[C@@H]2C)cc1 returned HIF-2a inh -1, CF NFkB inh -8, Peg3 promoter -13, TWEAK Fn14 block -22, TROY signal inh -4 and KKLEB cytotox 0.
COC(=O)c1ccccc1NC(=O)c1cc2n(n1)C(C(F)F)CC(C(F)F)N2 (stereo unspecified) was read as HIF-2a inh 8, CF NFkB inh 8, Peg3 promoter 8, TWEAK Fn14 block -10, TROY signal inh -13 and KKLEB cytotox -5.
COCC(=O)N1CCCC(CNS(=O)(=O)c2ccc(OC)cc2)C1 (stereo unspecified) was read as HIF-2a inh 7, CF NFkB inh -23, Peg3 promoter 12, TWEAK Fn14 block -9, TROY signal inh 71* and KKLEB cytotox 2.
CCN(CC)CCNC(=O)c1ccc2c(c1NCCO)C(=O)c1ccccc1C2=O was read as HIF-2a inh 62*, CF NFkB inh 77*, Peg3 promoter 111*, TWEAK Fn14 block 87*, TROY signal inh 43 and KKLEB cytotox -52*.
Cc1nc2cc(NCc3nc4ccccc4n3Cc3ccccc3)ccc2n1C was read as HIF-2a inh -12, CF NFkB inh -14, Peg3 promoter -40, TWEAK Fn14 block 90*, TROY signal inh 87* and KKLEB cytotox -24.
Screening COc1ccc(CSc2nnc(CNS(C)(=O)=O)o2)cc1 returned HIF-2a inh -29, CF NFkB inh 6, Peg3 promoter -10, TWEAK Fn14 block -8, TROY signal inh -43 and KKLEB cytotox 5.
For COc1ccc(CC(N)c2csc(NC(=O)c3ccc(OC)cc3)n2)cc1 (stereo unspecified) the results were HIF-2a inh -6, CF NFkB inh 0, Peg3 promoter 16, TWEAK Fn14 block 12, TROY signal inh 13 and KKLEB cytotox -7.
O=C(COC(=O)c1ccc(F)c([N+](=O)[O-])c1)NC(=O)NCc1ccccc1 was read as HIF-2a inh 33, CF NFkB inh 21, Peg3 promoter 97*, TWEAK Fn14 block 23, TROY signal inh -7 and KKLEB cytotox -1.
`Cc1ccccc1/C=C/C12NC(=O)CN1c1ccccc1C2(C)C` (stereo unspecified) gave HIF-2a inh -19, CF NFkB inh 6, Peg3 promoter -8, TWEAK Fn14 block 56*, TROY signal inh 29 and KKLEB cytotox 11.
`CC(C)(C)C(=O)Nc1ccc(N=Nc2ccccc2)cc1` gave HIF-2a inh -2, CF NFkB inh -16, Peg3 promoter 2, TWEAK Fn14 block 4, TROY signal inh 83* and KKLEB cytotox -39.
